# Data as given in PubChem BioAssay AID2782 (National Center for Advancing Translational Sciences (NCATS), 2010).
# Results filed as inconclusive are left out. Where a call stands in place of a potency, no number is given. Activity calls are given as the source filed them. The call rests on the fitted dose curve; in most records, active means well fitted inhibition curve with a large enough effect in the polarisation, with a control signal flat (not every such curve was filed as active); inconclusive means small, poorly fitted or top-dose-only effect, or effect the other way, or a change in a side signal; inactive means no such curve, though single readings can be large or run the other way; the % refers to the polarisation.
# Assay: Confirmation of Inhibitors Targeting the Menin-MLL Interaction in MLL Related Leukemias: Competition With Texas Red Labeled MLL-derived Mutant Peptide
# Conditions: fluorescence polarization, Texas Red MLL peptide displacement; series mostly up to 94.6 µM
# How it was run: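 Hits from the primary screen were retested: compounds were incubated 1 hr at ambient with 200 nM menin, 50 nM Texas Red mutant peptide and 25 nM fluorescein wild-type peptide (Tris pH 7.5, BSA-supplemented buffer), then fluorescence polarization was read.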
# Potency means the concentration at half of the fitted maximal effect.
row,SMILES,Potency
1,Cc1ccc(C#CC(C)(O)C(C)(C)C)cn1 (centres undefined),inactive
2,O=C1C(Cl)=C(NCCN2CCOCC2)C(=O)c2ncccc21,inactive
3,CCOc1cc(C(c2c(C)[nH][nH]c2=O)c2c(C)[nH][nH]c2=O)cc(Br)c1OC,inactive
4,Cc1ccc(C2=NN(C(=O)c3ccccc3F)C(c3ccccc3F)C2)cc1 (centres undefined),inactive
5,CCN(CC)Cc1cc2[nH]c3c4ccc(Cl)cc4ncc3c2cc1OC,56.4 µM (active)
6,O=C(N1CCOCC1)N1CCN(S(=O)(=O)c2ccc(Cl)cc2)CC1,inactive
7,CC1CN(c2c3c(nc4ncnn24)CCCC3)CC(C)O1 (centres undefined),inactive
8,CN1CCN(CC(=O)Nc2ccc(S(=O)(=O)N(C)C)cc2)CC1,inactive
9,COc1cc(NC(=O)c2cccnc2)c(OC)cc1NC(=O)c1ccc(Br)cc1,inactive
10,COc1ccc(N(CC(=O)NC2CC3CCC2C3)S(=O)(=O)c2ccc(C)cc2)cc1OC (centres undefined),inactive
11,CN(C)/C=C(/C(=O)c1ccc(Cl)cc1)S(=O)(=O)c1ccc(Cl)cc1,inactive
12,COc1ccccc1CC(=O)Nc1ccc(-c2noc(COc3ccc(Br)cc3)n2)cc1,71 µM (active)
13,CCCC(=O)NC(c1ccccc1Cl)c1ccc2cccnc2c1O (centres undefined),inactive
14,N#CC1=C(N)OC2=C(C(=O)CC(c3ccco3)C2)C1c1ccc(OCc2c(F)cccc2Cl)cc1 (centres undefined),inactive
15,CCOc1ccc(NC(=O)c2cccc(OC(=S)N3CCC(C)CC3)c2)cc1,inactive
16,O=C(Nc1ccc2c(c1)OCO2)c1ccccc1,inactive
17,CCCc1cc(=O)oc2c3c(c(Cl)cc12)OCN(CCCO)C3,inactive

row,SMILES,Potency
1,COc1ccc(-c2csc(NC(=S)NC(=O)/C=C/c3ccc(C(C)C)cc3)n2)cc1OC,17.8 µM (active)
2,CCn1cnc2c1c(=O)n(CC(=O)O)c(=O)n2Cc1ccccc1,inactive
3,NC(=O)c1ccc(NC(=O)c2cncn2-c2ccccc2)cc1,inactive
4,C[C@H](NC(=O)c1cc2c(cn1)[nH]c1ccccc12)C(=O)O,56.4 µM (active)
5,CCCN(CCC)CCCNC(=O)c1cc2c(=O)[nH]c3ccccc3c2s1,inactive
6,CCOc1ccccc1N(CC(=O)Nc1ccccc1C(=O)N1CCCC1)S(C)(=O)=O,inactive
7,COc1cc2c(cc1NC(=S)NC(=O)c1c(OC)cccc1OC)oc1ccccc12,11.2 µM (active)
8,Cc1ccc(C)n1-c1ccc(N(C)C)cc1,inactive
9,O=C1CCNc2c(Cl)cc(Cl)cc21,inactive
10,CC(=O)Nc1ccc(-c2cc3ccccc3o2)cc1,inactive
11,CN1[C@H](CC(=O)c2ccccc2)CCC[C@H]1C[C@@H](O)c1ccccc1,inactive
12,O=C(Nc1ccc(F)c(Cl)c1)c1cc(-c2ccco2)on1,31.7 µM (active)
13,O=C(CC(Sc1ccc(Br)cc1)C(=O)O)c1ccc(F)cc1 (centres undefined),inactive
14,CN(C)CCc1c[nH]c2ccc(CC3COC(=O)N3)cc12 (centres undefined),inactive
15,CCOC(=O)N1CCN(C(=O)c2oc3ccc(S(=O)(=O)N(CC)CC)cc3c2C)CC1,inactive
16,CCN1C(=O)c2ccccc2S(=O)(=O)c2ccc(C(=O)NCCCN(CC(C)C)CC(C)C)cc21,inactive
17,CCOC(=O)c1cnc2ccc(OCC)cc2c1N1CCN(C)CC1,31.7 µM (active)
